From PubChem
Pin1 inh – human Pin1 inhibition; Q13526; AID 504891; Pin1 FP peptide displacement, HiFluor488, 10 min; actives 0.009% (n = 390,000); Potency, µM (top dose mostly 115 µM), most hits filed as inhibitors; active = well fitted inhibition curve with a large enough effect in the polarisation, with a control signal flat, not every such curve was filed as active; inconclusive = small, poorly fitted or top-dose-only effect, or effect the other way, or a change in a side signal; inactive = no such curve, though single readings can be large or run the other way; the % refers to the polarisation
Target sequence (Q13526 whole entry, looked up): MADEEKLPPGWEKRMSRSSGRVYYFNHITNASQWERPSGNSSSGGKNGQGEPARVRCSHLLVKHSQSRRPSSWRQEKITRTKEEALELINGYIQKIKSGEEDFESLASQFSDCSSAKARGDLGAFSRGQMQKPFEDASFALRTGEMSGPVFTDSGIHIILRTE
Tb PGK inh – inhibitors of T. brucei phosphoglycerate kinase | P07378 | PGK/GAPDH coupled, Kinase-Glo luminescence, 60 min | Potency, µM (top dose mostly 57.5 µM), usual class: inhibitors | actives 0.043% (n = 380,000) | AID 602233; active = well fitted inhibition curve with a large enough effect; inconclusive = small, poorly fitted or top-dose-only effect; inactive = no such curve, though single readings can be large or run the other way; note: nearly all actives have a fitted effect of over 60% in size
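Recombinant glycosomal PGK reaction used 1,3-bisphosphoglycerate generated in-well by GAPDH (100nM final) in 100mM TEA pH 7.6, 5mM MgCl2, 0.01% Tween-20. After 60 minutes at room temperature, ATP was read by Kinase-Glo Plus luminescence end-point.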
PI4K2A block – blocks human PI4K2A kinase activity | purified PI4K2A, ADP-Glo luminescence, 1 h; active compounds read low | activity change, negative = inhibition, % at 76.9 µM | actives 0.13% (n = 420,000) | AID 1346378; in the data active = activity change below about -50%; inconclusive = mostly about -30% to -49%
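Compounds are screened against recombinant PI4K2A using PI as substrate and ATP, the latter dispensed at 300 microM. Reactions run one hour at ambient temperature before ADP-Glo detection; full inhibition defined by wells lacking enzyme.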
PI5P4Ka inh – blocks human PI5P4K alpha kinase activity; PI5P4Kalpha enzyme, ADP-Glo luminescence, 60 min; active compounds read low; max response, %; actives 1.2% (n = 330,000); P48426; AID 652105; active = max response of -50% or lower; inconclusive = between -30% and -50%; inactive = -30% or higher; note: value at the top dose of about 77 µM
Target sequence (P48426 whole entry, looked up): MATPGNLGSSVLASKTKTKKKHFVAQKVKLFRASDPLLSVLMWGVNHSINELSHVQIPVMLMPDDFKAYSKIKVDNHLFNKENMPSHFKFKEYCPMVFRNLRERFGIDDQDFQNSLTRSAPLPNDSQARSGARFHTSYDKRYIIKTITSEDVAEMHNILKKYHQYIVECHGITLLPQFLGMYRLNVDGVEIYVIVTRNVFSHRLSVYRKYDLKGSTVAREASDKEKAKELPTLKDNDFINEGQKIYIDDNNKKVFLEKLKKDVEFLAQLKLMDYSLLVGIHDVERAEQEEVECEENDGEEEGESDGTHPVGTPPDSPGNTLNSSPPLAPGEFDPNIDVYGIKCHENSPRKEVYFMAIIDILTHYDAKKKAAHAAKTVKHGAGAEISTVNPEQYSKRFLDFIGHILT
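Human PI5P4Kalpha with substrate in 0.038 M HEPES pH 7.4, 0.28 mM EGTA, 0.1% CHAPS, 5% DMSO; reaction started with 5 microM ATP (final), 60 min at room temperature. ADP formed read by ADP-Glo luminescence.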
Hits are given with their value; i = inactive; ? = inconclusive; nt = no result given. The full list was thinned out, with hits kept by preference.

SMILES | Pin1 inh | Tb PGK inh | PI4K2A block | PI5P4Ka inh
O=C(c1cccc([N+](=O)[O-])c1)N1CCN(Cc2ccc3c(c2)OCO3)CC1 | i | i | -69 | i
CCOC(=O)c1sc(Nc2ccc(C)cc2C)nc1C | i | i | i | i
CCN(CC)S(=O)(=O)c1cccc(C(=O)N/N=C/c2ccc(O)c(O)c2O)c1 | ? | i | i | -70
CC1=C(C(=O)OCc2ccccc2)C(c2cccs2)NC(=O)N1CCCC(=O)O (centres undefined) | i | i | i | -66
Cc1cc2c(s1)c1cnn(Cc3ccc(F)cc3Cl)c(=O)c1n2C | i | nt | nt | nt
CCOC(=O)C1CCN(c2nc(N)c3c(N)nc(SCC(=O)O)cc3c2C#N)CC1 | ? | ? | ? | -88
Cc1ccc(-c2cnn(-c3ccccc3)c2N)cc1 | i | ? | -76 | ?
Nc1ccc(S(=O)(=O)c2cc(O)c3ccccc3c2O)cc1 | i | i | i | -77.9
Cc1ccc(Nc2nnc(SCC(=O)c3ccc(O)cc3O)s2)cc1 | i | i | i | -55.7
Cc1nc2c(-c3ccccc3)c(C)[nH]n2c(=O)c1Cc1ccc(Br)cc1 | i | i | i | nt
c1coc(-c2nn3c(-c4ccco4)nnc3s2)c1 | i | i | i | -62
O=C(O)c1ccccc1NS(=O)(=O)c1ccc(NN=Cc2ccc(F)cc2)c([N+](=O)[O-])c1 | nt | i | i | -57.8
Cc1ccc(-c2nn3c(C)nnc3s2)cc1NC(=O)c1ccc(-c2cccc(Cl)c2)o1 | ? | i | i | -53
N#Cc1c(-c2ccc(F)cc2)c2c([nH]c1=O)-c1ccccc1OC2 | i | i | i | i
Nc1ccc(C#Cc2ccccc2)cc1 | i | i | i | i
C/C(Sc1nnc(Cc2ccccc2)o1)=C(\O)c1ccccc1 | i | i | i | i
CN1/C(=C\C=C2/SC(=S)NC2=O)C(C)(C)c2ccccc21 | ? | i | i | -77
O=c1c2ccccc2sn1-c1ccccc1 | i | i | i | -96
N#C/C(=C(/O)COC(=O)c1ccc(Cl)c(S(=O)(=O)N2CCOCC2)c1)c1nc2ccccc2[nH]1 | i | i | i | i
Cc1ccc(/C=C2\S/C(=N/S(=O)(=O)c3cccs3)NC2=O)cc1 | ? | ? | i | -59
C=CCSC1=N/C(=C\c2cc(OCC)c(OC(C)=O)c([N+](=O)[O-])c2)C(=O)S1 | nt | i | i | -72
CC1CCN(c2ccc(-c3nc(C(C)C)no3)cc2[N+](=O)[O-])CC1 | i | i | i | nt
CCc1ccc2[nH]c(=O)c(C3C(C#N)=C(N)Oc4c3ccc3cccnc43)cc2c1 (centres undefined) | ? | i | i | -51
COc1ccc(C(=O)Nc2ccc(O)c3ccccc23)cc1 | i | i | i | ?
O=S(c1cc(Cl)cc(Cl)c1O)c1cc(Cl)cc(Cl)c1O | nt | nt | i | -51
SMILES | Pin1 inh | Tb PGK inh | PI4K2A block | PI5P4Ka inh
CN(C)S(=O)(=O)c1cccc(-c2nn(-c3ccccc3)cc2/C=C(\C#N)c2nc3ccccc3[nH]2)c1 | ? | i | i | i
COc1cc(NS(=O)(=O)c2ccc([N+](=O)[O-])cc2)c2ncccc2c1 | i | nt | nt | nt
CCOc1ccccc1/C=N/NC(=O)c1cccc(S(=O)(=O)N(CC)CC)c1 | i | i | i | i
c1cc(SSc2ccncc2)ccn1 | i | i | i | -70
C=CCSC1=N/C(=C\c2ccc3c(c2)OCO3)C(=O)S1 | i | i | i | i
O=C1c2ccccc2C(=O)N1c1noc2ccccc12 | i | nt | nt | nt
Cn1nnnc1Sc1ncnc2scc(-c3ccccc3F)c12 | i | nt | nt | nt
CC(C)c1ccc(/C=c2\sc3n(c2=O)C(N)=C(C#N)C(c2ccc(C(C)C)cc2)C=3C(N)=O)cc1 (centres undefined) | i | i | i | ?
COc1ccc(/C=C2/S/C(=N/S(=O)(=O)Cc3ccccc3)NC2=O)cc1OC | i | i | i | i
CCOc1cccc(CNc2ccc(O)cc2)c1OCc1ccc(Cl)cc1Cl | i | i | -57.7 | i
CN(C)S(=O)(=O)c1cccc(-c2nn(-c3ccccc3)cc2/C=C2\SC(=S)NC2=O)c1 | i | ? | i | -86
O=C(COc1cccnc1[N+](=O)[O-])Nc1ncc(Cl)cc1Cl | ? | i | i | -71
O=C(CN1C(=O)S/C(=C\c2cccs2)C1=O)Nc1ccc(O)c(C(=O)O)c1 | i | i | i | -58
Cc1ccc(S(=O)(=O)n2c(N)nc3ccccc32)cc1 | i | i | i | i
Cc1cccc(Nc2n[nH]c(=S)s2)c1C | i | i | i | nt
NC(=O)Cc1ccc(C(=O)CSc2nnc(-c3ccncc3)n2C2CC2)s1 | ? | i | ? | -78.2
O=C(c1ccccc1O)N(Cc1ccco1)Cc1cccs1 | i | nt | nt | nt
CC(C)(C)OC(=O)Cc1nnc(C(C(=O)OCc2ccccc2)c2ccccc2)s1 (centres undefined) | i | nt | nt | nt
Cc1cc2c(s1)c1cnn(Cc3ccc(Cl)cc3)c(=O)c1n2C | i | nt | nt | nt
Cc1ccc(SCCC(=O)NC(C)C)cc1 | i | i | i | nt
Cc1cc2c(s1)c1cnn(Cc3ccc(-c4ccccc4)cc3)c(=O)c1n2C | i | nt | nt | nt
Cc1cc(NS(=O)(=O)c2ccc3c(c2)CCC(=O)N3)ccc1F | i | nt | nt | nt
Cc1ccc(S(=O)(=O)NN=CC=CC=NNS(=O)(=O)c2ccc(C)cc2)cc1 | nt | i | i | -61.0
Cc1[nH][nH]c(=O)c1C(c1ccc(-c2ccc(C(=O)O)cc2)o1)c1c(C)[nH][nH]c1=O | i | i | -54.5 | ?
O=C(N/N=C/c1ccc2c(c1)OCO2)c1cccs1 | i | i | i | i
SMILES | Pin1 inh | Tb PGK inh | PI4K2A block | PI5P4Ka inh
Cc1cccc(C)c1Nc1n[nH]c(=S)s1 | nt | i | i | -73
O=C(O)c1ccccc1NS(=O)(=O)c1ccc(N/N=C/c2ccc(O)c(O)c2)c([N+](=O)[O-])c1 | nt | 35.5µM | i | -95.8
[C-]#[N+][C@H](O[C@@H]1O[C@H](CO)[C@@H](O)[C@H](O)[C@H]1O)c1ccccc1 | i | i | i | i
O=C(Cn1cc(SCc2ccc(C(F)(F)F)cc2)c2ccccc21)N1CCOCC1 | ? | i | i | nt
O=C(Nc1cccc2cccnc12)OC(Cl)(Cl)Cl | i | nt | nt | nt
Cc1cc(/C=N/NC(=O)C(O)(c2ccccc2)c2ccccc2)c(C)n1-c1cccc(C(=O)O)c1 | ? | i | i | -51
Cc1[nH]nc2c1C1(C(=O)Nc3ccc([N+](=O)[O-])cc31)C(C#N)=C(N)O2 (centres undefined) | i | i | i | -56
N#C/C(=C\c1ccc(O)c([N+](=O)[O-])c1)c1nc2ccccc2s1 | i | i | i | i
COc1cccc(C2c3c(ncn(-c4ccccc4Cl)c3=N)Oc3ccc4ccccc4c32)c1 (centres undefined) | i | nt | nt | nt
O=c1ccc(N=Nc2ccccc2)ccc1O | ? | i | -60 | i
Cc1cc(C2C(C#N)=C(N)Oc3n[nH]c(C)c32)c(C)s1 (centres undefined) | i | i | i | i
N#CC(C#N)=C(N)/C(C#N)=C/c1cc(O)c(O)c(O)c1 | ? | i | i | -67
CCc1ccc(N=C2NC(=O)/C(=C/c3ccc(OCC(=O)O)c(OC)c3)S2)cc1 | nt | i | i | -75.1
Cc1ccc(S(=O)(=O)N/N=C/c2ccccc2O)cc1 | i | i | i | i
